Assay outcomes as filed in PubChem.
This is a sample that favours compounds with a hit; in the whole collection about 9.3% have one here.
SMN2 splice enh = SMN2 splice variant enhancement. HEK293 SMN2-luciferase splicing reporter, luminescence, 30-36 h. Potency, µM (doses to about 46.1 µM), hits mostly activators. 210,000 compounds, 2.8% hits. AID 1458; further: nearly all actives have a fitted effect of over 55% in size
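HEK293 cells carry an SMN2 […]–luciferase reporter in which exon 7 inclusion puts luciferase in frame. Cells were plated 10-12 h before compound addition, then incubated 30-36 h at 37C. ONE-Glo luminescence was read; sodium butyrate at 4.5 mM final served as control.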
Rab9 promoter act = activates the Rab9 promoter; Huh7 Rab9 promoter-luciferase reporter, luminescence, 24 h; Potency, µM (titrated, usually from 9.22 µM), most hits filed as activators; 320,000 compounds, 2.8% hits; further: nearly all actives have a fitted effect of over 60% in size
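Quantitative HTS format; Huh7 Rab9-luciferase reporter cells (1500/well) receive compound 2 h post-plating, incubate 24 h at 37 °C, then get luciferase reagent for 10 min before luminescence reading.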
NPC1 promoter act = activators of NPC1 promoter | Huh7 NPC1 promoter luciferase reporter, 24 h | Potency, µM (doses to about 9.22 µM), hits mostly activators | 320,000 compounds, 2.4% hits; further: nearly all actives have a fitted effect of over 60% in size
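Luminescence from an NPC1 promoter-driven luciferase reporter in stably transfected Huh7 cells was measured after 24 h compound treatment at 37 °C, followed by 10 min ambient incubation with luciferase detection reagent.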
ELG1 repair inh = inhibitors of ELG1-dependent DNA repair in HEK293T cells; HEK293T ELG1-luciferase reporter, luminescence, 16 h; DNA damage induced by 5-fluorouridine; Potency, µM (doses to about 46.1 µM), most hits filed as inhibitors; 330,000 compounds, 2.3% hits; further: nearly all actives have a fitted effect of over 55% in size
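HEK293T cells expressing luciferase-tagged ELG1 (2,000/well) received 5-Fluorouridine plus compound or DMSO for 16 hr at 37 °C. Luciferase was read by ONE-Glo luminescence after 30 min at room temperature.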
FLuc modulator = inhibits or activates purified firefly luciferase, miR-21 counter-screen; P08659; purified FLuc, Km substrates, luminescence inhibition; Potency, µM (series often up to 57.5 µM), usual class: inhibitors; 360,000 compounds, 6.9% hits; AID 588342; further: nearly all actives have a fitted effect of over 55% in size
Target sequence (P08659 whole entry, looked up): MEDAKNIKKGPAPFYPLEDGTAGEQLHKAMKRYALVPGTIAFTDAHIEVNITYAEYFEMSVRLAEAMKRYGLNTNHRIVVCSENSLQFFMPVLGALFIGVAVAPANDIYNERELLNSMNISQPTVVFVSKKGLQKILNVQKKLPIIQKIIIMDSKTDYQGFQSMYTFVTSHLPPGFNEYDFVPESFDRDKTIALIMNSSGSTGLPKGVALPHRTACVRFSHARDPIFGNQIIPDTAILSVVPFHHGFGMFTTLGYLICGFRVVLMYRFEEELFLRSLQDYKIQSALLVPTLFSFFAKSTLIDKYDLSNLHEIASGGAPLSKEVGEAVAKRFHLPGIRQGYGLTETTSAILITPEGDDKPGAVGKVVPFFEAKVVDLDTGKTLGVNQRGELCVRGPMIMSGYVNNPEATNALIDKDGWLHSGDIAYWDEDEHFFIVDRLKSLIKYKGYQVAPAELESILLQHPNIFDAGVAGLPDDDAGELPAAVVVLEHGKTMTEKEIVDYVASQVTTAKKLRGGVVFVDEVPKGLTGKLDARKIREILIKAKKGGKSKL
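Purified P. pyralis luciferase (10nM final) with 10uM D-luciferin and 10uM ATP (Km levels) in 50mM Tris acetate pH 7.5, 10mM Mg acetate, 0.01% Tween-20, 0.05% BSA; qHTS 6-point titration, ~60 µM downward; luminescence read.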
ELG1 genotox = inducers of genotoxicity in HEK293T ELG1-luciferase cells; AID 504466; HEK293T ELG1-luciferase reporter, luminescence, 16 h; Potency, µM (highest dose often 46 µM), hits mostly activators; 330,000 compounds, 1.3% hits; further: nearly all actives have a fitted effect of over 60% in size
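Luminescence read-out: rising ELG1-luciferase signal, reflecting elevated ELG1 protein under genetic stress, flags genotoxic compounds. Cells were treated for 16 hr at 37 °C before ONE-Glo detection.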
Hits are given with their value; . = inactive; ? = inconclusive; / = no result shown; [ ] = remark or other dose. The call rests on the fitted dose curve; in most records, active means well fitted curve in the direction sought with a large enough effect; inconclusive means small, poorly fitted or top-dose-only effect, or another doubt; inactive means no such curve, though single readings can be large; an effect the other way counts as inactive or inconclusive.

SMILES | SMN2 splice enh | Rab9 promoter act | NPC1 promoter act | ELG1 repair inh | FLuc modulator | ELG1 genotox
Cn1c(-c2ccc(C=O)s2)nc2ccccc21 | . | . | . | ? | ? | 15µM
S=C(NCc1ccco1)N1CCN(c2nc(-c3ccccc3)cs2)CC1 | / | . | . | ? | ? | .
COc1ccc(CN(CC(=O)NCC2CCCO2)C(=O)CNS(=O)(=O)c2ccccc2)cc1 (configuration not stated) | / | . | . | . | . | .
O=S(=O)(Nc1cccc(-c2ccc(N3CCCC3)nn2)c1)c1cc(F)ccc1F | / | / | / | / | 6µM | /
O=C(N/N=C/c1c(Cl)cccc1Cl)c1n[nH]c2c1CCCC2 | 18µM | 2.8µM | 2.8µM | ? | 6.7µM | ?
CCCCOC(=O)c1[nH]c2c(c1C)C(=O)CC(c1cc(OC)c(OC)c(OC)c1)C2 (configuration not stated) | . | . | . | ? | . | .
c1ccc2c(c1)Cc1cc(CN3CCOCC3)ccc1-2 | 14µM | ? | 4µM | ? | 9.5µM | ?
CN1c2ccc(Cl)cc2C(=O)NC1c1ccc([N+](=O)[O-])s1 (configuration not stated) | / | . | . | 21µM | . | .
CCn1c(NC(=S)Nc2ccccc2)nc2ccccc21 | . | ? | ? | ? | 3.4µM | .
CC(C)Sc1nc(N)c2c3c(sc2n1)CN(C)CC3 | 11µM | ? | ? | ? | 24µM | ?
O=C1NN(c2cccc(Br)c2)C(=O)/C1=C\c1ccc(N2CCOCC2)cc1 | / | . | . | . | ? | .
O=C(CCNC(=O)c1ccccc1Cl)Nc1cc(S(=O)(=O)N2CCOCC2)ccc1N1CCCC1 | / | . | . | . | . | .
CCCCC(=O)N1CCN(c2nc3ccc(F)cc3s2)CC1 | / | 0.501µM | 0.562µM | ? | 6.01µM | .
COc1ccc(NC(=O)CSc2nnc(NC(=O)c3ccccc3C(=O)O)s2)cc1 | / | . | . | . | 26.9µM | .
COc1cc(/C=C2\SC(=S)N(Nc3ccccc3)C2=O)ccc1O | .[1.84 µM] | . | . | ? | 5.4µM | ?
CC(C)(C)OCC1CO1 (configuration not stated) | . | . | . | . | . | .
O=C(N=Nc1c(O)[nH]c2ccccc12)c1ccco1 | / | 2µM | 3.5µM | ? | 5.4µM | ?
Cc1ccc(S(=O)(=O)N(C)c2ccc(OCC(=O)Nc3cccc(-n4cnnn4)c3C)cc2)cc1 | / | . | . | 23.1µM | . | .
CC(C)CC(NS(=O)(=O)c1cc(C(=O)O)ccc1Cl)C(=O)O (configuration not stated) | . | . | . | . | . | .
Cc1ccc(NC(=O)c2scc3c2CCCC3)cc1 | 1.41µM | 1.78µM | 3.98µM | ? | 0.477µM | 1.84µM
Cc1ccc(NC(=O)CCc2ccc(C)o2)cc1 | / | . | . | . | . | .
O=C(N/N=C/c1cccs1)c1ccc2ccccc2c1 | / | ? | . | ? | 11µM | .
COc1ccc(/C=C2\CCCC(C(=O)C(F)(F)F)=C2O)cc1OC | . | . | . | ? | . | .
Brc1ccc(-c2csc(Nc3nc(-c4ccc(Br)cc4)cs3)n2)cc1 | / | . | . | ? | ? | .
O=C(Oc1ccc(-c2nccc(-c3ccccn3)n2)cc1)c1cccc(C(F)(F)F)c1 | ? | . | . | ? | . | ?
SMILES | SMN2 splice enh | Rab9 promoter act | NPC1 promoter act | ELG1 repair inh | FLuc modulator | ELG1 genotox
CCCCOc1ccc(CSC(CC(=O)O)C(=O)O)cc1 (configuration not stated) | . | . | . | . | . | .
Nc1c(C(=O)O)sc2nc3c(cc12)CCCC3 | / | . | . | . | ? | .
CCN(c1ccc(C)cc1)S(=O)(=O)c1nnc(NC(=O)C2CCCCC2)s1 | / | / | / | / | 10.7µM | /
c1ccc2c(CSCc3cccc4ccccc34)cccc2c1 | .[9.22 µM] | / | / | / | / | /
CN(C)c1ccc(NC(=S)NC(=O)/C=C/c2ccc(Cl)cc2)cc1 | . | . | . | ? | 4.8µM | .
CCOc1ccc2nc(SCC(=O)N3CCN(C(=O)c4ccco4)CC3)sc2c1 | . | . | . | ? | 16.9µM | .
COc1ccccc1NC(=O)Cn1nnc(C(=O)Nc2ccccc2)c1N | . | . | . | . | . | .
Cc1nc(-c2cccc(Br)c2)ccc1C(=O)O | . | . | . | ? | . | .
O=C(O)c1cccc(Nc2ccnc(Nc3cccc(C(=O)O)c3)n2)c1 | / | ? | ? | . | 6.01µM | ?
COc1ccc(C(=O)NCCn2cc(SCC(=O)Nc3cccc(C)c3)c3ccccc32)cc1 | . | / | / | / | ? | /
COc1ccc(NC(=O)c2cc(NC(=O)C3CCCCC3C(=O)O)ccc2N2CCOCC2)cc1 (configuration not stated) | / | . | . | . | . | .
O=C1C=C(NCCc2ccccc2)C2(CCCCC2)O1 | / | . | . | . | . | .
COc1ccc(-c2csc(N3CCOCC3)n2)cc1OC | ? | ? | ? | ? | 12µM | 18µM
COc1ccc(CNC(=O)c2cccc(S(=O)(=O)N3CCCCC3)c2)cc1OC | / | . | . | ? | . | .
O=C(Cn1c(=O)nc(-c2ccccc2)c2ccccc21)NCCc1ccc(Cl)cc1 | / | / | / | / | . | /
Nc1nc(-c2ccc3c(c2)CCO3)cs1 | 10µM | ? | . | ? | ? | .
O=C(Nc1nc(COc2ccccc2)cs1)C1CCC1 | . | ? | ? | ? | 12µM | ?
CCN1CCN(Cc2ccccc2NC(=O)Nc2ccc(C)cc2)CC1 | ? | 4µM | ? | ? | 24µM | 10µM
COc1ccc(-c2nc(-c3cccnc3)no2)cc1OC | / | ? | ? | ? | 17µM | ?
CN(CC(=O)Nc1cccc(S(=O)(=O)N2CCCC2)c1)CC(=O)Nc1ccc(Cl)c(C(F)(F)F)c1 | / | . | . | 14.6µM | . | .
CC(=O)Nc1ccc(NC(=O)C(C)OC(=O)c2cc(S(=O)(=O)N(C)C)ccc2N2CCCC2)cc1 (configuration not stated) | / | . | . | ? | . | .
CC(/C=C/c1ccccc1F)=N\NC(=O)c1ccc(Cl)cc1 | / | . | . | . | . | .
Cc1ccc([N+](=O)[O-])cc1S(=O)(=O)Nc1cccc(-c2ccc(N3CCCC3)nn2)c1 | / | . | . | ? | 19µM | .
COc1ccc(C(=O)NC2=NCCS2)cc1 | / | 2.8µM | 2.2µM | ? | 19µM | ?
